In the library only some 2.8% were active in any assay of this set; here they are far more common.
PglD inh: C. jejuni PglD acetyltransferase inhibitors, primary screen, biochemical, DTNB colorimetric, single point. UDP-N-acetylbacillosamine N-acetyltransferase PglD (Campylobacter jejuni). purified PglD enzyme, DTNB colorimetric CoA detection. inhibition, % at 12.5 µM. hit rate 0.098% among 360,000. AID 602405, 2012; in the data active means inhibition above about 16%, passing the limit was not always enough
dFosB act: activators of delta FosB homodimer, primary screen, biochemical, fluorescence polarization, TAMRA-CDK5 oligo, single point | AID 493131, 2011 | Protein FosB (Mus musculus), P13346 | activation, % at 25 µM | hit rate 0.99% among 340,000 | purified delta FosB; percent of positive-control signal above neutral wells;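 active means mean activation above about 17%, with every replicate also reaching it, limit read from the data, passing the limit was not always enough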
CDK5 p35 inh: inhibitors of human CDK5/p35 kinase, primary screen, biochemical, single concentration; Cyclin-dependent kinase 5 (Homo sapiens) + Cyclin-dependent kinase 5 activator 1 (Homo …; Recombinant CDK5/p35, ADP-Glo luminescence, 60 min; inhibition, % at 10 µM; hit rate 0.01% among 330,000; AID 488839, 2010;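 active means highest replicate inhibition of at least 50% and at least 75% of replicates reaching 50%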
FGF22 binding: binders of human FGF22 protein, primary screen, FGF22 synaptogenesis inhibitor project, biophysical, thermal shift, single point; hit rate 1.5% among 340,000; activity (Tm shift, normalised), % at 9.99 µM; Fibroblast growth factor 22 (Homo sapiens), Q9HCT0; recombinant FGF22 thermal shift, SYPRO orange fluorescence; percent of sucrose octasulfate shift, DMSO zero;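 active means mean Tm shift, scaled 0 neutral to 100 positive control, at about 1.3% or above, every replicate too, limit read from the data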
Target sequence (Q9HCT0 whole entry, looked up): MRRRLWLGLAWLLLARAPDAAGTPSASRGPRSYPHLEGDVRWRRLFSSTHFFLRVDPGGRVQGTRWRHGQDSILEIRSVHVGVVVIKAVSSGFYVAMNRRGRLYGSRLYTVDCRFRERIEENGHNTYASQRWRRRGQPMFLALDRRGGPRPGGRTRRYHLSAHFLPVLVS
SIRT5 inh: SIRT5 desuccinylase inhibitors, primary screen, biochemical, fluorescence imaging, single point, set 5 | inhibition, % at 15 µM | NAD-dependent protein deacylase sirtuin-5, mitochondrial (Homo sapiens), Q9NXA8 | hit rate 1.1% among 330,000 | Purified SirT5, succinyl-peptide AMC, trypsin-coupled fluorescence; in the data active means inhibition above about 15%
Target sequence (Q9NXA8 whole entry, looked up): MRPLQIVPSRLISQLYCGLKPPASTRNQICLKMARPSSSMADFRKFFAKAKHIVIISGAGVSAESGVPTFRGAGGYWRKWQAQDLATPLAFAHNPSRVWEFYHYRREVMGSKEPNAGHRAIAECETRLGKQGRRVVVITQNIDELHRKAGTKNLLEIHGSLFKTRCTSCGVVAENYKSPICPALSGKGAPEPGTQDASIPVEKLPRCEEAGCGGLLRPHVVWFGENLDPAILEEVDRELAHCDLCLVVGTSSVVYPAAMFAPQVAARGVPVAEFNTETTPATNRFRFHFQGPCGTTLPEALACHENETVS
PvdQ acylase: P. aeruginosa PvdQ acylase inhibitors, primary screen, biochemical, fluorescence, plate reader and imaging, single point | PvdQ acylase [Pseudomonas aeruginosa LESB58] | purified PvdQ acylase | inhibition, % at 10 µM | hit rate 0.063% among 340,000 | AID 488965, 2010; in the data active means inhibition above about 30%, passing the limit was not always enough
Each line names hits and unclear results; the compound was inactive in the other large screens; ! = repeats disagree.

Cc1sc2nc(CSCC(=O)Nc3cc(F)ccc3F)[nH]c(=O)c2c1C	none
CC(C)CC#Cc1ccc2c(c1)O[C@@H](CN(C)C(=O)CC1CC1)[C@@H](C)CN([C@H](C)CO)S2(=O)=O	SIRT5 inh 25 (no result: dFosB act, CDK5 p35 inh, PvdQ acylase)
COc1ccc(C(CNC(=O)c2cccc(S(=O)(=O)N3CCCCC3)c2)N2CCCC2)cc1 (stereo not drawn)	SIRT5 inh 24.2
C[C@@H]1CN([C@H](C)CO)C(=O)c2cc(C#CCN(C)C)cnc2O[C@H]1CN(C)Cc1ccccc1	none (no result: dFosB act, CDK5 p35 inh, PvdQ acylase)
CCc1nonc1NC(=O)c1oc2ccc(C)cc2c1C	none
NC(Cc1ccc(O)c([N+](=O)[O-])c1)C(=O)O (stereo not drawn)	none (no result: PglD inh, FGF22 binding, SIRT5 inh)
C[C@H]1CN([C@@H](C)CO)S(=O)(=O)c2ccc(C3=CCCCC3)cc2O[C@@H]1CN(C)C(=O)CN(C)C	none (no result: dFosB act, CDK5 p35 inh, PvdQ acylase)
O=C(NCc1ccc(F)cc1)[C@H]1[C@H](CO)[C@H]2Cn3c(cccc3=O)[C@@H]1N2	none (no result: dFosB act, CDK5 p35 inh, PvdQ acylase)
COC(=O)c1ccc(N)cc1O	none (no result: FGF22 binding, SIRT5 inh)
c1ccn2cc(-c3ccc4c(c3)OCCO4)nc2c1	FGF22 binding 43, PvdQ acylase inconclusive (no result: PglD inh)
Cc1ccc(NC(=O)C2CCCN(S(=O)(=O)c3cccnc3)C2)cc1C (stereo not drawn)	SIRT5 inh 18 (no result: PglD inh, CDK5 p35 inh)
O=C(CN1CCOCC1)N/N=C/c1ccc(-c2ccc(C(=O)O)cc2)o1	SIRT5 inh 17 (no result: PglD inh)
COC(=O)c1ccc(/C=N/NC(=O)CNc2cccc(C)c2)cc1	SIRT5 inh 24.1 (no result: PglD inh)
Cc1cc(/C=C2/SC(=S)N(c3ccc([N+](=O)[O-])cc3)C2=O)c(C)n1-c1cccnc1	FGF22 binding 43 (no result: PglD inh)
CN1/C(=C/C(=S)NC(=O)C2CCC2)C(C)(C)c2ccccc21	SIRT5 inh 15 (no result: dFosB act)
Cc1ccc(/C=C2/Sc3ccc(C(=O)NCCN4CCOCC4)cc3NC2=O)cc1	none (no result: CDK5 p35 inh)
CNC(=O)c1ccc(-c2ccc(F)cc2)s1	none (no result: FGF22 binding, SIRT5 inh)
c1ccc2c(CN3CCCCC3)csc2c1	SIRT5 inh 15 (no result: PglD inh)
CO[C@H]1CN(C)C(=O)c2cc(NC(=O)NC(C)C)ccc2OC[C@@H](C)N(CC2CC2)C[C@@H]1C	none (no result: dFosB act, CDK5 p35 inh, PvdQ acylase)
N#C[C@@H]1[C@H](c2ccc(C#CCC3CCCC3)cc2)[C@@H](CO)N1C(=O)c1ccccn1	none (no result: dFosB act, CDK5 p35 inh, PvdQ acylase)
CC1(NCc2ccc(Cl)cc2)COP(=O)(NCc2ccccc2)OC1 (stereo not drawn)	SIRT5 inh 15.8
CC(Sc1ccsc1[N+](=O)[O-])C(=O)NCc1ccccc1 (stereo not drawn)	FGF22 binding 43 (no result: PglD inh, dFosB act, CDK5 p35 inh, PvdQ acylase)
O=C(C[C@@H]1C[C@@H]2c3cc(NC(=O)C4CCOCC4)ccc3O[C@@H]2[C@@H](CO)O1)NCCc1ccccc1	none (no result: dFosB act, CDK5 p35 inh, PvdQ acylase)
CN(C)C(=O)[C@H]1[C@H](CO)[C@H]2Cn3c(ccc(C4=CCCC4)c3=O)[C@@H]1N2CC1CCOCC1	none (no result: dFosB act, CDK5 p35 inh, PvdQ acylase)
COc1ccccc1CNc1ncnc2cc(Cl)ccc12	none (no result: PglD inh, FGF22 binding)
Cc1ccc(-c2ccc([C@H]3[C@H](CO)N4C(=O)CN(C(=O)c5cccnc5)C[C@@H]34)cc2)cc1	none (no result: PglD inh, dFosB act, CDK5 p35 inh, FGF22 binding, PvdQ acylase)
C[C@@H]1CN([C@H](C)CO)C(=O)c2cccc(N(C)C)c2O[C@@H]1CN(C)C(=O)NC1CCCCC1	SIRT5 inh 27 (no result: dFosB act, CDK5 p35 inh, PvdQ acylase)
COc1ccc(/C=N/N=C/c2ccc(OC)c(OC)c2)cc1OC	none (no result: FGF22 binding, SIRT5 inh)
C(=N\Nc1ncnc2nc[nH]c12)/c1cccs1	FGF22 binding 43
COc1ccc2c3c(n(C)c2c1)[C@@H](CO)N(C(=O)c1cccnc1)CC31CCN(C)CC1	none (no result: PglD inh, dFosB act, CDK5 p35 inh, PvdQ acylase)
C[C@H]1CCCCO[C@@H](CN(C)Cc2ccncc2)[C@@H](C)CN([C@@H](C)CO)C(=O)c2cc(NS(=O)(=O)c3ccc(F)cc3)ccc2O1	none (no result: dFosB act, CDK5 p35 inh, PvdQ acylase)
CO[C@H](CN(C)C(=O)c1ccc2c(c1)OCO2)[C@@H](C)CN([C@H](C)CO)S(=O)(=O)c1ccccc1	none (no result: dFosB act, CDK5 p35 inh, PvdQ acylase)
CC(=O)N1CCCCN2[C@H](C1)[C@H](c1ccc(-c3ccncc3)cc1)[C@@H]2CO	none (no result: dFosB act, CDK5 p35 inh, PvdQ acylase)
C[C@H](CO)N1C[C@H](C)[C@H](CN(C)Cc2ccccc2)Oc2ncc(C#CCN(C)C)cc2C1=O	SIRT5 inh 18.6! (no result: dFosB act, CDK5 p35 inh, PvdQ acylase)
C[C@@H]1CCCCO[C@@H](CN(C)S(=O)(=O)c2ccccc2)[C@H](C)CN([C@@H](C)CO)C(=O)c2cc(NS(=O)(=O)c3cccs3)ccc2O1	none (no result: dFosB act, CDK5 p35 inh, PvdQ acylase)
C[C@H](CO)N1C[C@H](C)[C@H](CN(C)Cc2ccc(Oc3ccccc3)cc2)Oc2ccc(NC(=O)CCCN(C)C)cc2C1=O	none (no result: dFosB act, CDK5 p35 inh, FGF22 binding, PvdQ acylase)
O=C(N=Nc1c(O)[nH]c2ccccc12)c1cc(-c2ccc(F)cc2)n[nH]1	dFosB act 63 (no result: PglD inh)
COC(=O)c1c2oc(c1C(=O)OC)C(=O)N[C@H](Cc1ccccc1)Cn1cc(nn1)[C@@H](Cc1ccccc1)NC(=O)N[C@@H](CO)CC2	none (no result: dFosB act, CDK5 p35 inh, PvdQ acylase)
CN(C)C(=O)c1cccc(-c2ccc3c(c2)[C@H]2[C@H](CCN2Cc2nccs2)[C@H](CO)N3)c1	none (no result: dFosB act, CDK5 p35 inh, PvdQ acylase)
CCC(=O)N(C)C[C@H]1Oc2cc(C3=CCCC3)ccc2S(=O)(=O)N([C@@H](C)CO)C[C@H]1C	none (no result: dFosB act, CDK5 p35 inh, PvdQ acylase)
CC=Cc1ccc2n(c1=O)C[C@@H]1[C@@H](CO)[C@H](C(=O)Nc3ccc(-c4ccccc4)cc3)[C@H]2N1C(C)=O (mixture of isomers)	none (no result: PglD inh, dFosB act, CDK5 p35 inh, FGF22 binding, PvdQ acylase)
C[C@@H]1CN([C@H](C)CO)C(=O)c2cc(NC(=O)Nc3ccccc3)ccc2O[C@@H]1CN(C)Cc1ccccc1	SIRT5 inh 18 (no result: dFosB act, CDK5 p35 inh, PvdQ acylase)
COc1ccc(S(=O)(=O)N2CCC3(CC2)CN(C(=O)c2cccnc2)[C@@H](CO)c2c3c3ccc(OC)cc3n2C)cc1	SIRT5 inh 21 (no result: PglD inh, dFosB act, CDK5 p35 inh, PvdQ acylase)
COc1ccccc1NC(=O)CN1CCN(C(=O)C2CCCO2)CC1 (stereo not drawn)	SIRT5 inh 45.6
CO[C@@H]1CN(C)C(=O)c2ccc(NS(=O)(=O)c3ccccc3C)cc2OC[C@H](C)N(S(C)(=O)=O)C[C@H]1C	none (no result: dFosB act, CDK5 p35 inh, PvdQ acylase)

Screening results as filed in PubChem.
